Results from the supplement of paper PMC10849652.
About 7,900 targets were measured; listed, in parts, are those with a hit and a random draw of the rest. About 0.6% of all pairs of compound and target were hits. Unmarked numbers belong to inactive results.

Compound: C#Cc1cccc(Nc2ncnc3cc(OCCOC)c(OCCOC)cc23)c1 [erlotinib]
Test: log2 fold change, soluble protein after heating vs DMSO (PISA); higher = thermal stabilisation; K562 cells, 10 uM, 30 min; active = over 0.2 and 3.5 SD of the protein, either way, in both replicates (recomputed)
Method in brief: (§1)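 K562 cells at 2×10^6 cells/mL were exposed to 10 μM compound for 30 min, then aliquots were heated for 3 min across 48°C-58°C, pooled, and extracted in PBS containing 0.5% NP-40 at 4°C. The supernatant after 21,000xg for 90 min was taken as soluble protein and measured by TMTpro 16plex LC-MS/MS with channel sums equalised. Thermal stability is reported relative to control samples, with values from duplicates. Fold changes are given on a log2 scale.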

Sequence of UniProt Q9Y679 (Q9Y679 whole entry, looked up): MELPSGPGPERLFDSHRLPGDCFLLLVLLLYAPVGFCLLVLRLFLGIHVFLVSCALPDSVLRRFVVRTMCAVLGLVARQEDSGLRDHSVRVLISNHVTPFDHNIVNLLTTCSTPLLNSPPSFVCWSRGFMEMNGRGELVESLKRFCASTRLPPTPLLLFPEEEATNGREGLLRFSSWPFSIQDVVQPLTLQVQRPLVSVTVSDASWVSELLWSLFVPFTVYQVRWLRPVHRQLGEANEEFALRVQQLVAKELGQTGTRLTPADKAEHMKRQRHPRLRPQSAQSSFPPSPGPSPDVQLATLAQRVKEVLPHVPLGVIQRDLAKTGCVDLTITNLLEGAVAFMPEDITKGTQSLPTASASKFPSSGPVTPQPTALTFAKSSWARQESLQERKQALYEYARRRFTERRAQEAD
Sequence of UniProt Q9NX46 (Q9NX46 whole entry, looked up): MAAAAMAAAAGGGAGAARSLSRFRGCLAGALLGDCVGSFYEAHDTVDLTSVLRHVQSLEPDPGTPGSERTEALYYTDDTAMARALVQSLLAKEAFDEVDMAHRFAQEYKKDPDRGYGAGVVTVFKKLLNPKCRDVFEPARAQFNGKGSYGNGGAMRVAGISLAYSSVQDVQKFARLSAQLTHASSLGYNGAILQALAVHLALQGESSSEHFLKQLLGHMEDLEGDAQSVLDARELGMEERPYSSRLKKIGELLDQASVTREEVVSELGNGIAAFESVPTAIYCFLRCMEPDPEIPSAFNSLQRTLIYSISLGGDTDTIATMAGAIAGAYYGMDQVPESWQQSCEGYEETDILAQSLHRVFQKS
Sequence of UniProt P35611 (P35611 whole entry, looked up): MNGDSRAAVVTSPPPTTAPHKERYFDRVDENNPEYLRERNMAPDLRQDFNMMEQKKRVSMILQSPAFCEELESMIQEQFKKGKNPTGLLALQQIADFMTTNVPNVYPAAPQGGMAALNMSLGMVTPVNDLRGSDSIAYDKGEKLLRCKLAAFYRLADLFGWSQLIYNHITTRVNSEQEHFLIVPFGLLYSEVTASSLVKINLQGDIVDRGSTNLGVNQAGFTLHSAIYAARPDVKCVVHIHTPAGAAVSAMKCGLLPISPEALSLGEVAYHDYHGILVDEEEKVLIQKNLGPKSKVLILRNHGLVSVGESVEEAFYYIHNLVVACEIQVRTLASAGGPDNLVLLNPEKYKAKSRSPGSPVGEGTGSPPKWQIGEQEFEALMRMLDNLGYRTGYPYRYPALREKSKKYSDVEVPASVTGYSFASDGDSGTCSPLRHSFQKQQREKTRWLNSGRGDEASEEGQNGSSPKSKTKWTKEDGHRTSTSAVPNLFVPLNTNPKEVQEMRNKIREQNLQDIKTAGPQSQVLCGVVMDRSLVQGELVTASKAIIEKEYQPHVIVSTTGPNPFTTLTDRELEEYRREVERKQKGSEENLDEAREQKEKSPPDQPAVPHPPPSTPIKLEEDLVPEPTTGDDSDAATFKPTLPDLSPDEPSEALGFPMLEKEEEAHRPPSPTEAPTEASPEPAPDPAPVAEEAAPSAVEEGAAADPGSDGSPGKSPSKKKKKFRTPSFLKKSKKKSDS
Sequence of UniProt Q9UKV3 (Q9UKV3 whole entry, looked up): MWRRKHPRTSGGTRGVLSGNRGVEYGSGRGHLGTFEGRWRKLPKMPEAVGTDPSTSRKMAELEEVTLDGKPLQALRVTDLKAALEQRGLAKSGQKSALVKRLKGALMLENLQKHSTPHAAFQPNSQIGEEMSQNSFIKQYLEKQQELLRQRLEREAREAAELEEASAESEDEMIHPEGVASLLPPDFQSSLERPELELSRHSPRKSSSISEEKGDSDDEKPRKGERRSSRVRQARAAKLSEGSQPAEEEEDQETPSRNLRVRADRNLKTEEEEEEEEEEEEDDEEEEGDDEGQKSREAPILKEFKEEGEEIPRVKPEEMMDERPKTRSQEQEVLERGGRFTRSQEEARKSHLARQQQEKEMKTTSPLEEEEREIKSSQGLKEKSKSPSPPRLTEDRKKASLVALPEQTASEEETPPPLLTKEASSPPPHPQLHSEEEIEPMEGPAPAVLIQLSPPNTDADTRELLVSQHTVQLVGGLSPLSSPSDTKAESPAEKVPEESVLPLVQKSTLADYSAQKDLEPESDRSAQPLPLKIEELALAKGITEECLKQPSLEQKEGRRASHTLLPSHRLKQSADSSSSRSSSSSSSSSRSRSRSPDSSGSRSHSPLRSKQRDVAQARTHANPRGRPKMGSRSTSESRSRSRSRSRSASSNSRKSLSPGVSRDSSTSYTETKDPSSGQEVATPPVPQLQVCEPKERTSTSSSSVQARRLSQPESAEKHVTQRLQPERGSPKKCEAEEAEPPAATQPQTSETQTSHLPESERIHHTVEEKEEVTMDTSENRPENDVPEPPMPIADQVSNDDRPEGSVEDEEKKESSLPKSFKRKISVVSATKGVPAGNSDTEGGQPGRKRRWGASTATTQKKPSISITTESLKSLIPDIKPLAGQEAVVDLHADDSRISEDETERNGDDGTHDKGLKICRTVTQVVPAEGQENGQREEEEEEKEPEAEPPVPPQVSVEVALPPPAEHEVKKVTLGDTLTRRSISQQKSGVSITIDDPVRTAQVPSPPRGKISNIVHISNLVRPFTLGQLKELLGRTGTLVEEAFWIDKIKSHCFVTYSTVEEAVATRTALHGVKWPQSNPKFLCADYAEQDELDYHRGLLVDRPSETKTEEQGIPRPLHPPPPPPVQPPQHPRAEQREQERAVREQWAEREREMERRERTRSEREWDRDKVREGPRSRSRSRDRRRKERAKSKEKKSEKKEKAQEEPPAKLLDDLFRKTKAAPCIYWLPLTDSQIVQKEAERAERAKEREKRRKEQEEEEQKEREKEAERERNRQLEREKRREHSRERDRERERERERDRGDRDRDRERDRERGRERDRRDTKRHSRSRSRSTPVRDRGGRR
Sequence of UniProt P42025 (P42025 whole entry, looked up): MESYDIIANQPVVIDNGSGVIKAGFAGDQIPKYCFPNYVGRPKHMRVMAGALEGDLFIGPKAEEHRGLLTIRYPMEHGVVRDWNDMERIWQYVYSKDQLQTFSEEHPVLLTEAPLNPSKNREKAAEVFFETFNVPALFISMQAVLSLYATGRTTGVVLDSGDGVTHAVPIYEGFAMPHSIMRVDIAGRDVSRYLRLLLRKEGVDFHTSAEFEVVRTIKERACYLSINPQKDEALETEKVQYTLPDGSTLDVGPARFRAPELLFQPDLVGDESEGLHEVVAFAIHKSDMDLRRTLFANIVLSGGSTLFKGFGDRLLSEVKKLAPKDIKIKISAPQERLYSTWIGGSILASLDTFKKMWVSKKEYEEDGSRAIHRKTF
Sequence of UniProt Q8N6T3 (Q8N6T3 whole entry, looked up): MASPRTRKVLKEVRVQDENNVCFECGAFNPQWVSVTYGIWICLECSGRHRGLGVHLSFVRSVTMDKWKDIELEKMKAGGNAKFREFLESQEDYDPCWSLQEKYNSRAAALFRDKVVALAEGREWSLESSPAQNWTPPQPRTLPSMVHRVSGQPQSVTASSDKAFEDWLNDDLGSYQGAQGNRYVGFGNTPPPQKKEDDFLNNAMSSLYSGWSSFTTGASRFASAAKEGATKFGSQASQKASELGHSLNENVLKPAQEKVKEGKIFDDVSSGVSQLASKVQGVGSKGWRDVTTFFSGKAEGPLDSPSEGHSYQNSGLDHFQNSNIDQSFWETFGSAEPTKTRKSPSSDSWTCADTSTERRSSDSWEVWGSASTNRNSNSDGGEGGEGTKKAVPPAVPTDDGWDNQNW
Sequence of UniProt O00170 (O00170 whole entry, looked up): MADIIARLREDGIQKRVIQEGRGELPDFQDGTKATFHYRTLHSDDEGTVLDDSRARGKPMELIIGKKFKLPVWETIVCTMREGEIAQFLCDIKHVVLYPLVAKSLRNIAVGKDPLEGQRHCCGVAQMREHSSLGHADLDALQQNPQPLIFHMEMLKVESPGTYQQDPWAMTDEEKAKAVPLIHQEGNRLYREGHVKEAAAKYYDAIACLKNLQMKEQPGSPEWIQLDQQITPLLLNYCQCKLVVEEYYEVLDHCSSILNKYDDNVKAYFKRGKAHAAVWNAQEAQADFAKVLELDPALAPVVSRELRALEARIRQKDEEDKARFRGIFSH
Sequence of UniProt P54709 (P54709 whole entry, looked up): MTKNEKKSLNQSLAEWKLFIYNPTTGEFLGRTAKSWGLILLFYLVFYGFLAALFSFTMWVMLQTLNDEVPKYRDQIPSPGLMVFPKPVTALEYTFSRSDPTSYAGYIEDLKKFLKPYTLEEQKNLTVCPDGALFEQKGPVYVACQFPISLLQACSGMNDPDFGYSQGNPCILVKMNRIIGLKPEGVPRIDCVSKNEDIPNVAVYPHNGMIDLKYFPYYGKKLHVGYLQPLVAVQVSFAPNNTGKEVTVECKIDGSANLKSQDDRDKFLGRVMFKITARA
Sequence of UniProt Q02252 (Q02252 whole entry, looked up): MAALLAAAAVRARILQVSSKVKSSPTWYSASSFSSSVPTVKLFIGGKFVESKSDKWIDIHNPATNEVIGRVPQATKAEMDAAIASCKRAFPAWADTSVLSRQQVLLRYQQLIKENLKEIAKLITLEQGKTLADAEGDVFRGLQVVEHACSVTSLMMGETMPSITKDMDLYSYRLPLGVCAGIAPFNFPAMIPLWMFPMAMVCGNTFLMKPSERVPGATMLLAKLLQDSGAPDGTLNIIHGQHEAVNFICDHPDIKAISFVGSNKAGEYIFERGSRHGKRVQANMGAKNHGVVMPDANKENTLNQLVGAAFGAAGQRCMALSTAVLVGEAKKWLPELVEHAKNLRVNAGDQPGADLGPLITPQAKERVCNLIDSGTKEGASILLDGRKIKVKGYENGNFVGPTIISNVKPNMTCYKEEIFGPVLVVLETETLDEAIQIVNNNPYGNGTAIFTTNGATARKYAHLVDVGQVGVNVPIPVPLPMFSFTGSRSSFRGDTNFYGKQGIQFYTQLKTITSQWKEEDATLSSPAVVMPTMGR
Sequence of UniProt Q10589 (Q10589 whole entry, looked up): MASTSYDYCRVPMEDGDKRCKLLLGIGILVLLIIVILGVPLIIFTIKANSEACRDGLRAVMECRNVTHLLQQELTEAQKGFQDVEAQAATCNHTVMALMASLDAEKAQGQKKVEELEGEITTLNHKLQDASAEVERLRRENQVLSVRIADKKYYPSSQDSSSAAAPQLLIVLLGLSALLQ

Target | log2 fold change
ATP6V0A1 isoform 3 (UniProt Q93050) | -0.086
ADPRHL2 (UniProt Q9NX46) | 0.03
BUB1B isoform 3 (UniProt O60566) | 0.019
ATP2A3 isoform 2 (UniProt Q93084) | -0.002
ACIN1 (UniProt Q9UKV3) | 0.116
AIP (UniProt O00170) | 0.035
ATP1B3 (UniProt P54709) | -0.016
ALDH9A1 (UniProt P49189) | 0.131
ATP6V1C1 (UniProt P21283) | -0.103
APPL1 (UniProt Q9UKG1) | -0.049
AKAP8L (UniProt Q9ULX6) | 0.001
ATP23 (UniProt Q9Y6H3) | 0.021
ASNS (UniProt P08243) | 0.006
ACTR1B (UniProt P42025) | -0.13
ARPP19 (UniProt P56211) | -0.01
ARHGAP1 (UniProt Q07960) | -0.039
AGPAT3 isoform 3 (UniProt Q9NRZ7) | 0.009
ATP13A2 (UniProt Q9NQ11) | 0.047

Target | log2 fold change
ALDH6A1 (UniProt Q02252) | 0.067
ATR (UniProt Q13535) | 0.014
ARL2BP (UniProt Q9Y2Y0) | -0.048
AUP1 (UniProt Q9Y679) | 0.018
ADD1 isoform 3 (UniProt P35611) | 0.041
BOP1 (UniProt Q14137) | -0.003
ATP9B (UniProt O43861) | 0.406 (active)
ABCC5 (UniProt O15440) | -0.027
BST2 (UniProt Q10589) | -0.018
AKT2 (UniProt P31751) | 0.014
ABCA3 (UniProt Q99758) | 0.011
ALG3 (UniProt Q92685) | 0.024
BCCIP isoform 2 (UniProt Q9P287) | -0.1
ABHD16A (UniProt O95870) | -0.036
AKAP8 (UniProt O43823) | -0.056
ARGLU1 (UniProt Q9NWB6) | 0.016
ARFGAP1 (UniProt Q8N6T3) | -0.017
AAR2 (UniProt Q9Y312) | 0.075

Compound: C/C(=N\NC(=O)C1=CC(=CC=C1)S(=O)(=O)N2CCOCC2)/C3=C(C=CC(=C3)Cl)O
Test: as above
Method in brief: as §1

Target | log2 fold change
ATP6V0A1 isoform 3 (UniProt Q93050) | -0.041
ADPRHL2 (UniProt Q9NX46) | 0.024
BUB1B isoform 3 (UniProt O60566) | 0.054
ATP2A3 isoform 2 (UniProt Q93084) | -0.002
ACIN1 (UniProt Q9UKV3) | -0.1
AIP (UniProt O00170) | 0.096
ATP1B3 (UniProt P54709) | -0.004
ALDH9A1 (UniProt P49189) | 0.021
ATP6V1C1 (UniProt P21283) | 0.02
APPL1 (UniProt Q9UKG1) | 0.162
AKAP8L (UniProt Q9ULX6) | 0.085
ATP23 (UniProt Q9Y6H3) | -0.079
ASNS (UniProt P08243) | 0.004
ACTR1B (UniProt P42025) | -0.048
ARPP19 (UniProt P56211) | 0.003
ARHGAP1 (UniProt Q07960) | 0.014
AGPAT3 isoform 3 (UniProt Q9NRZ7) | -0.008
ATP13A2 (UniProt Q9NQ11) | 0.012

Target | log2 fold change
ALDH6A1 (UniProt Q02252) | -0.02
ATR (UniProt Q13535) | -0.011
ARL2BP (UniProt Q9Y2Y0) | 0.014
AUP1 (UniProt Q9Y679) | 0.055
ADD1 isoform 3 (UniProt P35611) | 0.018
BOP1 (UniProt Q14137) | 0.038
ATP9B (UniProt O43861) | 0.099
ABCC5 (UniProt O15440) | 0.035
BST2 (UniProt Q10589) | 0.026
AKT2 (UniProt P31751) | 0.096
ABCA3 (UniProt Q99758) | 0.087
ALG3 (UniProt Q92685) | 0.127
BCCIP isoform 2 (UniProt Q9P287) | 0.023
ABHD16A (UniProt O95870) | 0.02
AKAP8 (UniProt O43823) | 0.032
ARGLU1 (UniProt Q9NWB6) | 0.052
ARFGAP1 (UniProt Q8N6T3) | 0.131
AAR2 (UniProt Q9Y312) | 0.089
